From PubChem BioAssay AID1159580 (chemical genetic matrix, 2015)
The whole screen tested about 5,500 compounds, of which about 2,000 (36%) were called active. Roughly 18% stayed inconclusive and do not appear here. Rule as the data show it: active = normalized growth mostly below about 0.91 (no sharp cut-off); inconclusive = no clear call, values can overlap the other calls; inactive = mostly above about 0.92. Some of the results follow.

Assay: chemical genetic growth profiling, strain panel (AID 1159580);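 also: tested at 20 µM; growth read once vehicle control cultures reached saturation at 30 °C; 1 = growth at the plate median or of vehicle wells; lower values mean less growth of the strain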
Settings: S. cerevisiae deletion strains, growth OD
[1] = locus YHR030C, strain SLT2, hits give low values
[2] = locus YHR079C, strain IRE1, hits give low values
[3] = locus YJL095W, strain BCK1, hits give low values
[4] = locus YJR066W, strain TOR1, hits give low values
[5] = locus YLR113W, strain HOG1, hits give low values
[6] = locus YNL183C, strain NPR1, hits give low values
[7] = locus YOR231W, strain MKK1, hits give low values
[8] = locus YPL256C, strain CLN2, hits give low values

Measured: normalized growth

CC[N+](C)(CC)CCOC(=O)C(O)(c1ccccc1)C1CCCCC1 (centres undefined)
inactive: [1] 0.989 | [2] 1 | [3] 0.982 | [4] 0.901 | [5] 1.03 | [6] 0.913 | [7] 0.988 | [8] 0.989

CCN(CC)CC#CCOC(=O)C(O)(c1ccccc1)C1CCCCC1 (centres undefined)
inactive: locus YAL013W, strain DEP1, hits give low values 1 | locus YAL040C, strain CLN3, hits give low values 1 | locus YCL061C, strain MRC1 (second series), hits give low values 1 | locus YDR150W, strain NUM1, hits give low values 1 | locus YDR363W, strain ESC2, hits give low values 1.01 | locus YER002W, strain NOP16, hits give low values 1.06 | [1] 0.985 | [2] 0.996 | [3] 1.05 | [4] 0.927 | [5] 1.04 | locus YNL175C, strain NOP13, hits give low values 1.06 | [6] 0.96 | locus YNL197C, strain WHI3, hits give low values 1.05 | locus YNL224C, strain SQS1, hits give low values 1.02 | locus YOR083W, strain WHI5 (second series), hits give low values 0.998 | [7] 0.989 | locus YPL055C, strain LGE1, hits give low values 1 | locus YPL241C, strain CIN2, hits give low values 1 | [8] 1
active: locus YNL128W, strain TEP1, hits give low values 1.11 [resistant]
